Among the data in PubChem BioAssay (EPA / NIEHS) are AC50 and outcome values, retold here.

Assay [1] is described as follows: ATG_CRE_CIS: Attagene CIS-FACTORIAL HepG2 Assay for human cAMP Responsive Element (CRE) binding protein 3 (AID 2282926). Conditions: HepG2 CRE cis-reporter, Attagene multiplexed mRNA; actives raise or lower the signal. The gist of the method:
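Capillary electrophoresis of 6-FAM-labelled, HpaI-digested PCR products quantified reporter transcripts. These came from HepG2 transiently transfected with cis-element reporters and exposed to test chemicals for 24 hours, with DMSO defining baseline activity.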

Assay [2] is described as follows: ATG_BRE_CIS: Attagene CIS-FACTORIAL HepG2 Assay for human Bone Morphogenetic Protein (BMP) Response Element (BRE) (AID 2282933). The note with it: HepG2 BMP response element reporter, Attagene transcription factor profiling; actives raise or lower the signal. A digest of the protocol:
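Endogenous transcription factor activity at a BMP response element was monitored in transfected HepG2 cells 24 h after dosing. Fluorescent RT-PCR products were resolved by capillary electrophoresis, and activity was fitted in both directions versus DMSO.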

Assay [3] can be described thus: ATG_E_Box_CIS: Attagene CIS-FACTORIAL HepG2 Assay for human Enhancer Box (E-box) (AID 2282936). Conditions: HepG2 E-box cis-reporter transcription, actives raise or lower the signal. A digest of the protocol:
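Endogenous transcription factor activity was sensed in human HepG2 liver cells through transfected cis-promoter reporter units. After 24 h of dosing, total RNA was reverse-transcribed and reporter cDNA resolved by capillary electrophoresis.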

Assay [4] is described as follows: ATG_M_19_CIS: Attagene CIS-FACTORIAL HepG2 Assay for M19 Transcription Factor (Internal Marker) (AID 2282939). The note with it: HepG2 Attagene CIS-FACTORIAL M19 internal marker reporter; actives raise or lower the signal. A digest of the protocol: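 Background-control endpoint from a multiplexed HepG2 reporter panel. Cells carrying cis-regulated reporter constructs are treated 24 h, then reporter transcripts are amplified, fluorescently labelled and sized by capillary electrophoresis. DMSO defines baseline.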

Assay [5] can be described thus: ATG_GLI_CIS: Attagene CIS-FACTORIAL HepG2 Assay for human Zinc Finger Protein GLI1 (AID 2282945). The note with it: HepG2, Attagene cis-factorial reporter mRNA, GLI element; actives raise or lower the signal. A digest of the protocol: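 HepG2 cells transiently transfected with cis-promoter multiplexed reporter units report endogenous transcription factor activity. After 24 h chemical exposure, reporter mRNA was quantified by RT-PCR, 6-FAM labelling, HpaI digestion and capillary electrophoresis, with bidirectional fitting against DMSO.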

Assay [6] is described as follows: ATG_M_06_CIS: Attagene CIS-FACTORIAL HepG2 Assay for M06 Transcription Factor (Internal Marker) (AID 2282950). Conditions: HepG2 Attagene CIS-FACTORIAL M06 internal marker reporter; actives raise or lower the signal. The gist of the method:
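Steps: transfect HepG2 with multiplexed cis-element reporter constructs; dose chemical 24 h; extract RNA with DNase treatment; reverse-transcribe, PCR-amplify, 6-FAM label, HpaI digest; separate fragments by capillary electrophoresis. Activity fitted both directions versus DMSO.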

Assay [7] addresses Hypoxia-inducible factor 1-alpha (Homo sapiens) (UniProt Q16665). Nature of the assay: ATG_HIF1a_CIS: Attagene CIS-FACTORIAL HepG2 Assay for human Hypoxia Inducible Factor 1 (HIF1A) (AID 2282951). The note with it: HepG2 Attagene cis-factorial HIF1a reporter transcription; actives raise or lower the signal. A digest of the protocol: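 HepG2, transient cis-reporter library, 24 h dosing. RNA → RT (oligo dT) → PCR → 6-FAM primer extension → HpaI → CE. Bidirectional curve fit vs DMSO.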

In assay [8] the target is Hepatocyte nuclear factor 6 (Homo sapiens) (UniProt Q9UBC0). The assay can be described thus: ATG_HNF6_CIS: Attagene CIS-FACTORIAL HepG2 Assay for human Hepatocyte Nuclear Factor 6 (HNF6) (AID 2282952). Conditions: HepG2 Attagene cis-factorial HNF6 reporter transcription; actives raise or lower the signal. A digest of the protocol: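 Activity values derive from bidirectional fitting against DMSO of reporter mRNA levels, measured by capillary electrophoresis of labelled RT-PCR products from HepG2 cells exposed 24 h.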
Sequence of Hepatocyte nuclear factor 6 (Homo sapiens) (Q9UBC0 whole entry, looked up): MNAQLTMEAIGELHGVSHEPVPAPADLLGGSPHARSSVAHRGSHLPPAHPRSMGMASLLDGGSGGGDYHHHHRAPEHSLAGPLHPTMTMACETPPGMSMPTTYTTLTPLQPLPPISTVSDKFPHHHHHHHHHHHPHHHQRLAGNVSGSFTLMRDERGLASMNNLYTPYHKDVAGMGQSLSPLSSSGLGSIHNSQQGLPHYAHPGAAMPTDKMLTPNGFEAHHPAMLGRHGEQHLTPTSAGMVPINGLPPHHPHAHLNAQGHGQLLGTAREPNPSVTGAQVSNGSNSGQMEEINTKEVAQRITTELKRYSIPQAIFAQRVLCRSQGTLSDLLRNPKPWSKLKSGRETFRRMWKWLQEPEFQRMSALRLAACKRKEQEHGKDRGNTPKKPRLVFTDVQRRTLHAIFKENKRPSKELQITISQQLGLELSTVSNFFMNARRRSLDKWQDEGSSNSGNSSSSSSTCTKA

In assay [9] the target is Heat shock factor protein 1 (Homo sapiens) (UniProt Q00613). Nature of the assay: ATG_HSE_CIS: Attagene CIS-FACTORIAL HepG2 Assay for human Heat Shock Transcription Factor 1 (HSE) (AID 2282953). The note with it: HepG2 HSE cis-reporter, Attagene RNA transcription; actives raise or lower the signal. The gist of the method: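 Cells were transfected with cis-element-driven reporter constructs, dosed for 24 h, then total RNA was reverse-transcribed and reporter cDNA amplified, FAM-labelled and digested with HpaI. Fragments were resolved by capillary electrophoresis; gain or loss was fitted against DMSO.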
Sequence of Heat shock factor protein 1 (Homo sapiens) (Q00613 whole entry, looked up, the tested form may be a part): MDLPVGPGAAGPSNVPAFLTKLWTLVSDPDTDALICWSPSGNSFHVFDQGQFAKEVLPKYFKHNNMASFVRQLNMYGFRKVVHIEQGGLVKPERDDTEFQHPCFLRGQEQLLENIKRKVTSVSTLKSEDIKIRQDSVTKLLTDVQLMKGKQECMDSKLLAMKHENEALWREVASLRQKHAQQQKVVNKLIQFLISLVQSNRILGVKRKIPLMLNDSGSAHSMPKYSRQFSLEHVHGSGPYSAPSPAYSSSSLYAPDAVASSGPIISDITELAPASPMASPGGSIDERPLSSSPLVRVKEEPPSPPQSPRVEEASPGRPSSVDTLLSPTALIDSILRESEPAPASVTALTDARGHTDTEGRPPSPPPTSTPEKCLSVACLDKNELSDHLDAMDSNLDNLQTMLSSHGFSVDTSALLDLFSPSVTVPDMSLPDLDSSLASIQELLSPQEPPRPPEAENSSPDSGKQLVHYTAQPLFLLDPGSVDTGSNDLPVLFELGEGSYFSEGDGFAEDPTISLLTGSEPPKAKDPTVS

Assay [10] can be described thus: ATG_TA_CIS: Attagene CIS-FACTORIAL HepG2 Assay for human TA Basal Promoter (AID 2282964). Conditions: HepG2 Attagene CIS-factorial TA basal promoter reporter; actives raise or lower the signal. A digest of the protocol:
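Steps: transfect HepG2 with MRTUs; dose 24 h; isolate RNA, DNase-treat, reverse-transcribe; PCR and FAM-label reporter cDNA; digest with HpaI 2h at 37 C; run capillary electrophoresis. Activity fitted both directions against DMSO.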

A short description of assay [11]: ATG_VDRE_CIS: Attagene CIS-FACTORIAL HepG2 Assay for human Vitamin D Receptor Element (VDRE) (AID 2282968). Conditions: HepG2 VDRE cis-reporter transcription, actives raise or lower the signal. A digest of the protocol:
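Steps: transfect HepG2 with multiple reporter transcription units; dose chemicals 24 h; isolate RNA; RT-PCR; label with 6-FAM primer extension; HpaI digest; capillary electrophoresis. Curves fitted both directions against DMSO.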

Assay [12] deals with X-box-binding protein 1 (Homo sapiens) (UniProt P17861). Nature of the assay: ATG_Xbp1_CIS: Attagene CIS-FACTORIAL HepG2 Assay for human X-box Binding Protein 1 (XBP1) (AID 2282972). Conditions: HepG2 XBP1 cis-element reporter, Attagene multiplex; actives raise or lower the signal. A digest of the protocol:
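Changes in reporter transcript abundance, read by RT-PCR and capillary electrophoresis, reflect endogenous transcription factor activity. Transfected HepG2 cells received compound for 24 hours; DMSO defined baseline for bidirectional analysis.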

For assay [13], the target named is Nuclear respiratory factor 1 (Homo sapiens) (UniProt Q16656). Nature of the assay: ATG_NRF1_CIS: Attagene CIS-FACTORIAL HepG2 Assay for human Nuclear Respiratory Factor 1 (NRF1) Orphan Gene (AID 2282987). Conditions: HepG2 NRF1 cis-element reporter, Attagene multiplex; actives raise or lower the signal. A digest of the protocol:
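Human hepatoma HepG2 cells carrying transfected promoter-regulated reporter units were incubated with test chemicals for 24 h. Reporter transcripts were measured by RT-PCR plus capillary electrophoresis, and endpoints derived by bidirectional fitting with DMSO as baseline.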

Assay [14] concerns the target Myc proto-oncogene protein (Homo sapiens) (UniProt P01106). Nature of the assay: ATG_Myc_CIS: Attagene CIS-FACTORIAL HepG2 Assay for human Myelocytomatosis (Myc) Proto-Oncogene Transcription Factor (AID 2282990). The note with it: HepG2, Attagene cis-reporter transcription factor activity; actives raise or lower the signal. The gist of the method: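 Multiplexed cis-reporter transcription in HepG2 cells after 24 h chemical treatment. Reporter mRNA measured by RT-PCR and capillary electrophoresis fluorescence; activity fitted bidirectionally against DMSO control.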

A short description of assay [15]: ATG_NRF2_ARE_CIS: Attagene CIS-FACTORIAL HepG2 Assay for human Nuclear Factor Erythroid 2 Related Factor 2 (NFR2) response to Antioxidant Response Elements (ARE) (AID 2282992). Conditions: HepG2 Attagene ARE/NRF2 reporter, transcription factor activity; actives raise or lower the signal. A digest of the protocol:
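Using transiently transfected HepG2 cells exposed for 24 h, reporter mRNA levels were determined by RT-PCR with fluorescent primer extension and capillary electrophoresis, analysed for gain or loss of signal against DMSO.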

The nature of assay [16]: ATG_Oct_MLP_CIS: Attagene CIS-FACTORIAL HepG2 Assay for human Octamer-Binding Transcription Factor (Oct) (AID 2282993). Conditions: HepG2 Attagene cis-factorial Oct reporter, mRNA; actives raise or lower the signal. The gist of the method:
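Multiplexed cis-reporter assay in human liver HepG2 cells, 24 h incubation. Reporter RNA amplified and labelled, then resolved by capillary electrophoresis; DMSO serves as negative control and baseline.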

The target of assay [17] is Cellular tumor antigen p53 (Homo sapiens) (UniProt P04637). The assay can be described thus: ATG_p53_CIS: Attagene CIS-FACTORIAL HepG2 Assay for human p53 Transcription Factor (AID 2282994). Conditions: HepG2 p53 cis-element reporter, Attagene mRNA; actives raise or lower the signal. A digest of the protocol: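 In HepG2 cells, reporter transcription units under cis-regulatory promoters were transiently introduced. Following 24 h treatment, RNA was processed to labelled, digested cDNA fragments read by capillary electrophoresis; fitting was bidirectional versus DMSO.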
Sequence of Cellular tumor antigen p53 (Homo sapiens) (P04637 whole entry, looked up, the tested form may be a part): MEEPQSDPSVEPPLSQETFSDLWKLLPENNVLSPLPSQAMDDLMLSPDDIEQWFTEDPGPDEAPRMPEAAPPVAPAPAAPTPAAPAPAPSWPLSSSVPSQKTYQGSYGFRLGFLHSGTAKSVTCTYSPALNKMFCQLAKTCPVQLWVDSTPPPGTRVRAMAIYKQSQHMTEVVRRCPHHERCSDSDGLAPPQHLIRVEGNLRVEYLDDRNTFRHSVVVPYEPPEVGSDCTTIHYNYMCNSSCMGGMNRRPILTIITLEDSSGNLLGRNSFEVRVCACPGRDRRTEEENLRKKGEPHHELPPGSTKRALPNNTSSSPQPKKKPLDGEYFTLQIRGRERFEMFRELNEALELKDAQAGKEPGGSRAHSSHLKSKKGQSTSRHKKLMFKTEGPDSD

In assay [18] the target is Aryl hydrocarbon receptor (Homo sapiens) (UniProt P35869). Nature of the assay: ATG_Ahr_CIS: Attagene CIS-FACTORIAL HepG2 Assay for human Aryl Hydrocarbon Receptor (Ahr) (AID 2282930). The note with it: HepG2 AhR cis-factorial reporter transcription; actives raise or lower the signal. The gist of the method:
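Values derive from bidirectional fitting against DMSO negative control. Underlying signal: cis-element reporter mRNA in transiently transfected HepG2, harvested 24 h post-dose and measured by RT-PCR plus capillary electrophoresis.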

A short description of assay [19]: ATG_AP_1_CIS: Attagene CIS-FACTORIAL HepG2 Assay for human Activator Protein 1 (AP-1) (AID 2282931). The note with it: HepG2 Attagene cis-factorial AP-1 reporter mRNA; actives raise or lower the signal. A digest of the protocol: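 Fluorescence of labelled PCR fragments separated by capillary electrophoresis gives reporter mRNA levels. HepG2 with transfected cis-regulated reporter units, 24 h exposure; DMSO serves as baseline for bidirectional curve fits.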

For assay [20], the target named is CCAAT/enhancer-binding protein beta (Homo sapiens) (UniProt P17676). Nature of the assay: ATG_C_EBP_CIS: Attagene CIS-FACTORIAL HepG2 Assay for human CCAAT/Enhancer Binding Protein (C/EBP) beta (AID 2282927). The note with it: HepG2 Attagene cis-factorial transcription factor reporter; actives raise or lower the signal. The gist of the method:
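Following a 24 h incubation with test chemical, transfected HepG2 cells yielded RNA whose reporter transcripts were quantified by RT-PCR and fluorescent capillary electrophoresis, with DMSO serving as baseline for bidirectional fitting.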

Each structure is given as a SMILES string. Calls of active or inactive are those of the source. How the source made its calls: active means hit-call score of the fitted dose curve at least 0.9, where 1 is the maximum; inactive means score below 0.9.

Sequence of Nuclear respiratory factor 1 (Homo sapiens) (Q16656 whole entry, looked up): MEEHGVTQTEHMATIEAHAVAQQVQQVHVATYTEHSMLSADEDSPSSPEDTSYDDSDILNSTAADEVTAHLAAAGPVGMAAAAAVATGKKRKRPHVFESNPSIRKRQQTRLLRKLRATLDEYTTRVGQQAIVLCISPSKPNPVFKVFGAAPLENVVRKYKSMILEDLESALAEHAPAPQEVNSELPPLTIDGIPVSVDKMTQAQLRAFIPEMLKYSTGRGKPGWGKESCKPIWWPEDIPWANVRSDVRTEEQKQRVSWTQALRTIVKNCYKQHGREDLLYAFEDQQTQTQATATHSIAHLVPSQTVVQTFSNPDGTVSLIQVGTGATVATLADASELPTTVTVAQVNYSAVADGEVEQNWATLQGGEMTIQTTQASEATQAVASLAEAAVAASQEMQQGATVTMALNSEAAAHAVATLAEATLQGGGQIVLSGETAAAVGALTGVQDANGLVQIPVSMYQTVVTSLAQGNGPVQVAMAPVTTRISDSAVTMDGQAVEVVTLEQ
Sequence of X-box-binding protein 1 (Homo sapiens) (P17861 whole entry, looked up): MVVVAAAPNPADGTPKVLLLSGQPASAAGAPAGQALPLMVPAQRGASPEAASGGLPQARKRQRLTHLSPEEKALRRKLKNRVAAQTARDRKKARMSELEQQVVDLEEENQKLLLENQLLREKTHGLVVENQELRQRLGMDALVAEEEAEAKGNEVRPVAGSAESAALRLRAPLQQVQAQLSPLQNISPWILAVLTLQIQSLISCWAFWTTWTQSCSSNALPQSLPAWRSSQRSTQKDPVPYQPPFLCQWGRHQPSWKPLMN
Sequence of Myc proto-oncogene protein (Homo sapiens) (P01106 whole entry, looked up): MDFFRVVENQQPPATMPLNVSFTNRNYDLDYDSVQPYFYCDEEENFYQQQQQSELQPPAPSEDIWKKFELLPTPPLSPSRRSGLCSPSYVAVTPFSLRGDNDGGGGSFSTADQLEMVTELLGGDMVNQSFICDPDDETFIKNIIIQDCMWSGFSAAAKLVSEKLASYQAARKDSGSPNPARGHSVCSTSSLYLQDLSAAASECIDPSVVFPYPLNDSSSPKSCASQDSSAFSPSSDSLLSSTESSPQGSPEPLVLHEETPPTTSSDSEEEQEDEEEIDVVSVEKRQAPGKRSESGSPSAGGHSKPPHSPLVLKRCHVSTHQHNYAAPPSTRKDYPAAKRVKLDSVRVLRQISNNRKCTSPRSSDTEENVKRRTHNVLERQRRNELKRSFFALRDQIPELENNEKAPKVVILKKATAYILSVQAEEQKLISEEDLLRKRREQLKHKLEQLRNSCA
Sequence of Hypoxia-inducible factor 1-alpha (Homo sapiens) (Q16665 whole entry, looked up): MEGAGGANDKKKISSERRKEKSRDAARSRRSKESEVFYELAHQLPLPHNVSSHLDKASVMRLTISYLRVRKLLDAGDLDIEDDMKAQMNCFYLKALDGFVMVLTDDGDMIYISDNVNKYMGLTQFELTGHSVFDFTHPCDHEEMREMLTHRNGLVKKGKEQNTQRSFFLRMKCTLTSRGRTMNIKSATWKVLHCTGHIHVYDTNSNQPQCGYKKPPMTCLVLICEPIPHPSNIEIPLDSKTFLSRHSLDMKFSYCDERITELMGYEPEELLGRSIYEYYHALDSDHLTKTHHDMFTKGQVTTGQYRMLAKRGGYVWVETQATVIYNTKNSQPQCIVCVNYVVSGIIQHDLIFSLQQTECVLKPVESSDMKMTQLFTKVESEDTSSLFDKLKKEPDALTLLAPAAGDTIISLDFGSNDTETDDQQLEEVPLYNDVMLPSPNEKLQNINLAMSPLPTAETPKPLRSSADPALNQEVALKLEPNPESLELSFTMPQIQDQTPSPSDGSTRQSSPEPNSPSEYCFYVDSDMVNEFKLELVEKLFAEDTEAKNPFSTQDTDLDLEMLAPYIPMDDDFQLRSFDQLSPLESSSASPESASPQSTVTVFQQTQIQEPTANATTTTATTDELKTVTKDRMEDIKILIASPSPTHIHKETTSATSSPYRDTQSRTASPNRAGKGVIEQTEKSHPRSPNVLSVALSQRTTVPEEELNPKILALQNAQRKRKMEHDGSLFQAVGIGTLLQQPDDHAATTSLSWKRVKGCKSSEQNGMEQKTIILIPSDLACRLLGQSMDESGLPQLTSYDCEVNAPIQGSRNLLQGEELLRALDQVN
Sequence of Aryl hydrocarbon receptor (Homo sapiens) (P35869 whole entry, looked up): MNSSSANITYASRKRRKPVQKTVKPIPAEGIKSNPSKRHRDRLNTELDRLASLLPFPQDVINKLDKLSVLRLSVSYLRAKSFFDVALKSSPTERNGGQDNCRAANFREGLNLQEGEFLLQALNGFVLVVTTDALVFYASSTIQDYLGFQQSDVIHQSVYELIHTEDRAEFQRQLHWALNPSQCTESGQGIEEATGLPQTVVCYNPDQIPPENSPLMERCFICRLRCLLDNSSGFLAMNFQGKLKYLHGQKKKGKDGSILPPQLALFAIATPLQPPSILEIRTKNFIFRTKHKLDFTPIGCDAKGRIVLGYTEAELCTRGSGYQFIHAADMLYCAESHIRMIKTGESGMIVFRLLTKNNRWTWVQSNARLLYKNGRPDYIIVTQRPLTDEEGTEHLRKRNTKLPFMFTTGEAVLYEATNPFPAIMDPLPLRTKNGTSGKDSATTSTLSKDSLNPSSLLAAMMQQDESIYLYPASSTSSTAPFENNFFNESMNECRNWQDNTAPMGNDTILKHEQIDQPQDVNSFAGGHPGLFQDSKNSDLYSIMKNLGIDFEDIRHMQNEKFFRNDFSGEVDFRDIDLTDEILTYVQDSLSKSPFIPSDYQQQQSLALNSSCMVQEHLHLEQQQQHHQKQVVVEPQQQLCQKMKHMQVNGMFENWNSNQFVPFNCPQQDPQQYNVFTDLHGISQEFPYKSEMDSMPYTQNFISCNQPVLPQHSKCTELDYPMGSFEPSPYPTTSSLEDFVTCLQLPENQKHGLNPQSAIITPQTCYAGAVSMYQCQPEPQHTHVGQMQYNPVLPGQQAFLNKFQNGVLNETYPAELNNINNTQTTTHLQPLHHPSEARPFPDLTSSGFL
Sequence of CCAAT/enhancer-binding protein beta (Homo sapiens) (P17676 whole entry, looked up): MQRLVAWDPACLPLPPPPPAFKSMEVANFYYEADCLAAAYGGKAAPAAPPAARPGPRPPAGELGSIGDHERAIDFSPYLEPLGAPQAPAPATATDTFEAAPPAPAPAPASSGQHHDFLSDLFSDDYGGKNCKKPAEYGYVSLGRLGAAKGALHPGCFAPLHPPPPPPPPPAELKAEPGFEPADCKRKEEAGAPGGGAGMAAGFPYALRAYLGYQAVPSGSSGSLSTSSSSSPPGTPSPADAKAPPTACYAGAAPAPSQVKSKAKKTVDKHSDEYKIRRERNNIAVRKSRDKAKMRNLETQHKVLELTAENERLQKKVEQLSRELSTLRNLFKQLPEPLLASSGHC

By AC50 is commonly meant the concentration at which the activity in the assay is half-maximal. In the case of `c1cc(OCC2CO2)ccc1Cc1ccc(OCC2CO2)cc1` (stereo not drawn), the AC50 in [1] is 19.6 µM (active); in assay [3], 53.2 µM (active); in assay [8], 45.8 µM (active); in assay [9] it was 62.6 µM (active); in [11], 8.36 µM (active); in [12] it was 19.8 µM (active). Moreover, the AC50 in assay [14] is 22.9 µM (active); in assay [15] it was 8.95 µM (active); in [16], 25.3 µM (active); in assay [17], 55.3 µM (active). Besides, the outcome in [2], in assay [4], in assay [5], in [6], in assay [7] and in assay [10] was inactive. Further, the result in [13] was inactive.
Take `N#Cc1cc(I)c(O)c(I)c1`: the compound was classed as inactive in assay [1], in [18], in assay [3], in assay [4], in assay [5] and in assay [7]. Further, the result in [8], in assay [9], in assay [10], in assay [13], in [14] and in [17] was inactive. For the same compound, the AC50 in [19] is 100 µM (active); in assay [11], 30.8 µM (active); in assay [12], 33.6 µM (active); in [15] it was 28.3 µM (active); in [16], 39.3 µM (active).
As to `CCOC(=O)COc1ccc(Cl)cc1Cl`, the call in assay [1], in assay [20], in assay [3], in assay [4], in assay [6] and in assay [7] was inactive. Also, the compound was classed as inactive in [8], in [9], in assay [12], in [13], in [14] and in assay [15]. For the same compound, the outcome in [16] and in assay [17] was inactive.
As for `CCOC(=O)NC(=S)Nc1ccccc1NC(=S)NC(=O)OCC`, the compound was called inactive in assay [18], in [2], in assay [4], in assay [6], in assay [7] and in assay [8]. The result in [9], in assay [10], in [11], in [12], in [13] and in assay [14] was inactive. Also, the compound was classed as inactive in assay [16] and in assay [17]. Moreover, in [15], the AC50 was 5.19 µM (active).
